Results reported in the supplement of paper PMC4466140.

biological target: SpBzz1-D2; test: SPOT peptide array binding signal intensity (averaged, normalized) (arbitrary units (background-subtracted, floor 0; scale differs between SH3 domains)); higher = stronger binding of the SH3 domain to the peptide
Outline: (§1)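 E. coli BL21(DE3) was used to express GST-fused SH3 domains from four yeast species, which were then purified on glutathione Sepharose. These were incubated at 10 μg/ml in TBS-based blocking buffer overnight at 4°C on cellulose membranes carrying synthetic 15-mer peptides, in which cysteines were replaced by serines. Binding signal is the replicate average of normalized, background-subtracted spot intensity, in arbitrary units that differ between domains.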

Binder | SPOT peptide array binding signal intensity
NFLRLLIGLPSQNEL | ≤ 0

biological target: SpCyk3; test: as above
Outline: as §1

Binder | SPOT peptide array binding signal intensity
NFLRLLIGLPSQNEL | 7

biological target: SpHof1; test: as above
Outline: as §1

Binder | SPOT peptide array binding signal intensity
NFLRLLIGLPSQNEL | 121

biological target: SpHof1-2; test: as above
Outline: as §1

Binder | SPOT peptide array binding signal intensity
NFLRLLIGLPSQNEL | 31.5

biological target: SpHof1-3; test: as above
Outline: as §1

Binder | SPOT peptide array binding signal intensity
NFLRLLIGLPSQNEL | 443

biological target: SpHse1; test: as above
Outline: as §1

Binder | SPOT peptide array binding signal intensity
NFLRLLIGLPSQNEL | 3340

biological target: SpLsb1; test: as above
Outline: as §1

Binder | SPOT peptide array binding signal intensity
NFLRLLIGLPSQNEL | ≤ 0

biological target: SpLsb4; test: as above
Outline: as §1

Binder | SPOT peptide array binding signal intensity
NFLRLLIGLPSQNEL | ≤ 0

biological target: SpMyo1; test: as above
Outline: as §1

Binder | SPOT peptide array binding signal intensity
NFLRLLIGLPSQNEL | 0.5

biological target: SpNbp2; test: as above
Outline: as §1

Binder | SPOT peptide array binding signal intensity
NFLRLLIGLPSQNEL | 52.5

biological target: SpPex13; test: as above
Outline: as §1

Binder | SPOT peptide array binding signal intensity
NFLRLLIGLPSQNEL | 52

biological target: SpRvs167; test: as above
Outline: as §1

Binder | SPOT peptide array binding signal intensity
NFLRLLIGLPSQNEL | 9.83

biological target: SpSla1-D1-D2; test: as above
Outline: as §1

Binder | SPOT peptide array binding signal intensity
NFLRLLIGLPSQNEL | 4

biological target: SpSla1-D3; test: as above
Outline: as §1

Binder | SPOT peptide array binding signal intensity
NFLRLLIGLPSQNEL | 8
